Laboratory results published in the supplement of paper PMC3334620.
In all, about 33,000 sequences were measured (“E-score (-0.5 to 0.5)”: median about -0.036, highest 2% from about 0.37 on). Shown is part of a subset that was picked to be rich in the highest values.

biological target: T1, Yer064c (UniProt P40041); assay: PBM E-score (8-mer binding enrichment) (E-score (-0.5 to 0.5)); higher = stronger / more preferred TF binding; details: protein concentration: 200 nM; construct: GST-full length
T1 sequence: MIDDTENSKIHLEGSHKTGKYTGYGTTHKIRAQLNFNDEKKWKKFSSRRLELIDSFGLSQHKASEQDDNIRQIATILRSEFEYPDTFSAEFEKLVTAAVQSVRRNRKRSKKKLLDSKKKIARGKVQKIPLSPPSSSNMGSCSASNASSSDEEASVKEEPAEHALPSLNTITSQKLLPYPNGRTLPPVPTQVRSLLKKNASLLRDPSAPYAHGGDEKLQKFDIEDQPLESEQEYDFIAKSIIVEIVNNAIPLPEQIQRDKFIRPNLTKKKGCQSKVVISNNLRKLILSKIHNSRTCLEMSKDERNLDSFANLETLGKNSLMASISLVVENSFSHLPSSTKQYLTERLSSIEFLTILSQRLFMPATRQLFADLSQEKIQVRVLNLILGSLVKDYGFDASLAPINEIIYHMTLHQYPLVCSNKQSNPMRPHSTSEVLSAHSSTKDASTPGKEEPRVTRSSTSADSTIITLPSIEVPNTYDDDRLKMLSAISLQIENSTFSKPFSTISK
Method in brief: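 E-scores (a modified Wilcoxon-Mann-Whitney statistic) were assigned by the Universal PBM Analysis Suite to every ungapped eight-base word pooled with its reverse complement. The input came from universal all-10-mer Agilent arrays made double-stranded by primer extension and probed with GST-tagged yeast transcription factors at about 100-200 nM. Fluorescent anti-GST detected bound protein, and masliner normalised the scans.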

Row | Sequence | PBM E-score
1 | AGTCAGAC | 0.436
2 | CATGAGTC | 0.481
3 | ATCGAGTA | 0.138
4 | CAAGTCAA | 0.196
5 | GACAGTTA | -0.103
6 | AACAGTCA | 0.384
7 | CGTGGAGC | -0.124
8 | GGTCAACC | -0.0162
9 | AAAGCTTA | -0.0514
10 | CGGAATCA | 0.392
11 | ATCCTTAG | -0.107
12 | TCTCATAA | 0.209
13 | GTCCGCAA | 0.00032
14 | CCATGCCA | -0.113
15 | ATACCATG | 0.061
16 | ATTCGCGA | 0.122
17 | AACTCGAC | 0.0909
18 | GAGACTCC | 0.367
19 | CAGACTTC | -0.103
20 | CGCTCCCG | 0.17
21 | ACGGCGGA | -0.0257
22 | AGGAGTCC | 0.297
23 | AAGACTGG | 0.1
24 | ATGGCGGG | -0.0628
25 | GGCGACGA | -0.226

Row | Sequence | PBM E-score
26 | CAGTAAAA | -0.0284
27 | CTCAATCA | 0.402
28 | GATAGGCC | -0.339
29 | TCCCAGCA | -0.0166
30 | CGTCTTAG | -0.188
31 | ATAGTCAT | 0.489
32 | AAGTCACT | 0.399
33 | AATGACGA | 0.0304
34 | AGTCACGC | 0.469
35 | CAGTCACG | 0.413
36 | CAGTCAAG | 0.267
37 | ACACTCGC | 0.111
38 | ACCCTGTG | -0.0328
39 | ACTAATCG | 0.226
40 | CAAAGTCA | 0.399
41 | ACCAACTG | -0.097
42 | GTAATCAA | 0.325
43 | GACTCCCA | 0.381
44 | AACTCAGC | 0.022
45 | GGACTCCC | 0.214
46 | AATCTTAT | 0.207
47 | AGCTAAGG | -0.317
48 | CAGAAGTC | 0.293
49 | ACGCATAT | -0.225
50 | AGTGATTG | 0.362

Row | Sequence | PBM E-score
51 | GTGAGTAA | 0.331
52 | ACGCATGA | 0.146
53 | AGACTAGC | 0.251
54 | ACGGCGAG | 0.0206
55 | ACGACGAT | 0.023
56 | AATACCAC | -0.172
57 | AAAACTCT | -0.168
58 | ATTCAGTC | 0.341
59 | GGACGACC | -0.23
60 | CATTAGAC | 0.0825
61 | TGGTAGAA | -0.0551
62 | ACCGGCAG | -0.243
63 | AATGATGA | 0.289
64 | ATAGGCAG | -0.0153
65 | AGTCAAGC | 0.358
66 | GTCCATAA | -0.161
67 | AGTCGTAC | 0.399
68 | GCGTAGCC | 0.074
69 | ACAGCCTA | -0.0814
70 | TCTAGTCA | 0.447
71 | AGTCTTCA | 0.408
72 | CCGAATCC | -0.186
73 | AGAGACTA | 0.347
74 | AGTCGTGC | 0.371
75 | GTGAGAAA | -0.0285

Row | Sequence | PBM E-score
76 | TAGACTAA | 0.3
77 | ACTCATAT | 0.368
78 | CGCGACAA | 0.124
79 | CTCATACA | 0.184
80 | CTCGACTA | 0.299
81 | AGTCAATC | 0.426
82 | GCGAATCA | 0.414
83 | AATTCACC | -0.0422
84 | CACGAGTC | 0.39
85 | AAAAGTCT | 0.0759
86 | CGTTAGAC | -0.00028
87 | CACTTCAA | -0.0203
88 | CTCTCGAC | -0.0566
89 | GCTACGAA | -0.0422
90 | CGAGATTC | 0.0578
91 | CACCCATC | 0.102
92 | CATAATCG | 0.109
93 | CGACTAGC | 0.297
94 | AAGTCAAA | 0.288
95 | GAATCTCA | 0.101
96 | CTCAACCA | 0.152
97 | AGATTTAA | 0.2
98 | CCTTTCTA | -0.251
99 | ACCGATCT | -0.255
100 | AGGGATAA | 0.093

Row | Sequence | PBM E-score
101 | AGACTATG | 0.319
102 | AACGTGGG | -0.189
103 | TCAAAAAA | 0.16
104 | AGTCACTC | 0.467
105 | AACTACGC | 0.0819
106 | GGTGACCA | 0.0718
107 | AATTAATT | 0.177
108 | CCAGTCAG | 0.248
109 | GTCAGTGA | 0.31
110 | AGGACTAC | 0.341
111 | CTTGAGTA | 0.233
112 | AATGGGGA | -0.288
113 | ACCTGGTG | -0.0925
114 | CCGTCATA | 0.0861
115 | AGGCCTGC | -0.27
116 | AAGACTAT | 0.417
117 | TACTAAAA | -0.00832
118 | ATCCTCGC | -0.043
119 | AGGTAGGG | -0.121
120 | AATCATTG | 0.43
121 | GGACTCCA | 0.176
122 | ACGCGTGC | -0.0231
123 | ATAGTCCC | 0.148
124 | CCTGACAC | 0.023
125 | GGATCGTA | -0.118

Row | Sequence | PBM E-score
126 | CCTTCGTA | -0.15
127 | ACTCACCT | 0.338
128 | GATTCTCA | 0.221
129 | AGGAATCG | 0.235
130 | CGTCTTAA | -0.00451
131 | CCGACTCA | 0.441
132 | AAGGAGTC | 0.412
133 | GAACTGAC | -0.0132
134 | ATACTAAT | 0.174
135 | CATCATGA | 0.294
136 | CGGTTTAG | -0.1
137 | CGTCTCCC | -0.223
138 | CTGATTCC | 0.301
139 | ATGAGATA | 0.0605
140 | AAATGATA | 0.104
141 | AATCATCA | 0.463
142 | ACACCAGG | -0.148
143 | ACTCATTA | 0.372
144 | AACTCCTC | -0.169
145 | CATTAGTA | 0.257
146 | AGCGATCA | -0.0759
147 | CCCGGACC | -0.189
148 | AAGTCAAG | 0.283
149 | ATGCCGTA | -0.0237
150 | GATCATCA | 0.142

Row | Sequence | PBM E-score
151 | AACAGCAG | -0.26
152 | AGGGAGTA | 0.0389
153 | CAGACGAC | 0.137
154 | ACGAACGT | -0.129
155 | ACAAAACT | -0.0935
156 | CAAGACGC | -0.166
157 | CTGAATTA | 0.0399
158 | AATAGCTA | -0.0209
159 | AGACTCCG | 0.367
160 | CGATCGTA | 0.05
161 | GATGGCTA | 0.359
162 | AATGAATC | 0.39
163 | CCCCACCC | -0.0582
164 | ATACTCAA | 0.239
165 | TAGAGTCA | 0.469
166 | GATTTGGA | 0.0961
167 | CCTGCCAG | -0.212
168 | CATGACTA | 0.491
169 | AAGGCATA | -0.129
170 | TCATATGA | 0.393
171 | AGGGAGTC | 0.44
172 | AAGTAGTC | 0.415
173 | CGCCTCGC | -0.087
